Data from PubChem BioAssay AID1159580 (chemical genetic matrix, 2015).
The campaign covered roughly 5,500 compounds. About 2,000 (36%) were called active. Roughly 18% stayed inconclusive and do not appear here. Rule as the data show it: active = normalized growth mostly below about 0.91 (no sharp cut-off); inconclusive = no clear call, values can overlap the other calls; inactive = mostly above about 0.92. The list shows a part of the results.

Test: chemical genetic growth profiling, strain panel (AID 1159580);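 also: tested at 20 µM; growth read once vehicle control cultures reached saturation at 30 °C; 1 = growth at the plate median or of vehicle wells; lower values mean less growth of the strain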
Conditions: growth OD

Measured: normalized growth

O=C(N[C@@H](CO)[C@H](O)c1ccc([N+](=O)[O-])cc1)C(Cl)Cl
inactive: S. cerevisiae deletion strains, locus YJR075W, strain HOC1, active compounds read low 1.02 | S. cerevisiae deletion strains, locus YKL009W, strain mrt4, active compounds read low 1.01 | S. cerevisiae deletion strains, locus YKL068W, active compounds read low 1 | S. cerevisiae deletion strains, locus YKL085W, strain MDH1 (second series), active compounds read low 1 | S. cerevisiae deletion strains, locus YKL085W, strain MDH1, active compounds read low 1 | S. cerevisiae deletion strains, locus YKL160W, strain elf1, active compounds read low 1.04 | S. cerevisiae deletion strains, locus YKL190W, strain CNB1, active compounds read low 1 | S. cerevisiae deletion strains, locus YKR001C, strain vps1, active compounds read low 1 | S. cerevisiae deletion strains, locus YKR026C, strain gcn3, active compounds read low 1.04 | S. cerevisiae deletion strains, locus YKR091W, strain srl3, active compounds read low 0.999 | S. cerevisiae deletion strains, locus YLL001W, strain dnm1, active compounds read low 1.01 | S. cerevisiae deletion strains, locus YLL026W, active compounds read low 0.998 | S. cerevisiae deletion strains, locus YLL041C, strain sdh2, active compounds read low 1.01 | S. cerevisiae deletion strains, locus YLR027C, strain aat2, active compounds read low 1.02 | S. cerevisiae deletion strains, locus YLR039C, strain RIC1, active compounds read low 1.01 | S. cerevisiae deletion strains, locus YLR058C, strain SHM2, active compounds read low 1 | S. cerevisiae deletion strains, locus YLR102C, strain apc9, active compounds read low 1.01 | S. cerevisiae deletion strains, locus YLR113W, strain HOG1, active compounds read low 0.972 | S. cerevisiae deletion strains, locus YLR221C, strain rsa3, active compounds read low 1.02 | S. cerevisiae deletion strains, locus YLR258W, strain gsy2, active compounds read low 1.01 | S. cerevisiae deletion strains, locus YLR262C, strain YPT6 (second series), active compounds read low 1.01 | S. cerevisiae deletion strains, locus YLR262C, strain YPT6, active compounds read low 1.03 | S. cerevisiae deletion strains, locus YLR268W, strain sec22, active compounds read low 1.05 | S. cerevisiae deletion strains, locus YLR320W, strain mms22, active compounds read low 1 | S. cerevisiae deletion strains, locus YLR330W, strain CHS5, active compounds read low 0.999 | S. cerevisiae deletion strains, locus YLR342W, strain FKS1 (second series), active compounds read low 1.01 | S. cerevisiae deletion strains, locus YLR342W, strain FKS1, active compounds read low 1.01 | S. cerevisiae deletion strains, locus YLR357W, strain rsc2, active compounds read low 1.08 | S. cerevisiae deletion strains, locus YLR370C, strain arc18, active compounds read low 1.02 | S. cerevisiae deletion strains, locus YLR371W, strain rom2, active compounds read low 1.02 | S. cerevisiae deletion strains, locus YLR384C, strain iki3, active compounds read low 1.02 | S. cerevisiae deletion strains, locus YLR418C, strain cdc73, active compounds read low 1.01 | S. cerevisiae deletion strains, locus YML016C, strain PPZ1, active compounds read low 1 | S. cerevisiae deletion strains, locus YML032C, strain rad52, active compounds read low 1.03 | S. cerevisiae deletion strains, locus YML120C, strain ndi1, active compounds read low 1 | S. cerevisiae deletion strains, locus YML124C, strain tub3, active compounds read low 1 | S. cerevisiae deletion strains, locus YMR058W, strain fet3, active compounds read low 1.01 | S. cerevisiae deletion strains, locus YMR078C, strain ctf18, active compounds read low 1.01 | S. cerevisiae deletion strains, locus YMR125W, strain sto1, active compounds read low 1.02 | S. cerevisiae deletion strains, locus YMR129W, active compounds read low 1.02 | S. cerevisiae deletion strains, locus YMR205C, strain PFK2, active compounds read low 1 | S. cerevisiae deletion strains, locus YMR223W, strain ubp8, active compounds read low 0.974 | S. cerevisiae deletion strains, locus YMR231W, strain pep5, active compounds read low 1.02 | S. cerevisiae deletion strains, locus YMR263W, strain SAP30, active compounds read low 1.02 | S. cerevisiae deletion strains, locus YMR307W, strain GAS1, active compounds read low 0.986 | S. cerevisiae deletion strains, locus YNL067W, strain RPL9B, active compounds read low 1.03 | S. cerevisiae deletion strains, locus YNL071W, strain lat1, active compounds read low 1.02 | S. cerevisiae deletion strains, locus YNL128W, strain TEP1, active compounds read low 1.01 | S. cerevisiae deletion strains, locus YNL153C, strain GIM3, active compounds read low 1.03 | S. cerevisiae deletion strains, locus YNL183C, strain NPR1, active compounds read low 0.921 | S. cerevisiae deletion strains, locus YNL209W, strain ssb2, active compounds read low 1.03 | S. cerevisiae deletion strains, locus YNL233W, strain BNI4, active compounds read low 1.02 | S. cerevisiae deletion strains, locus YNL248C, strain rpa49, active compounds read low 1.04 | S. cerevisiae deletion strains, locus YNL250W, strain rad50, active compounds read low 1 | S. cerevisiae deletion strains, locus YNL271C, strain bni1, active compounds read low 1.01 | S. cerevisiae deletion strains, locus YNL298W, strain CLA4, active compounds read low 1.02 | S. cerevisiae deletion strains, locus YNL307C, strain MCK1, active compounds read low 1.01 | S. cerevisiae deletion strains, locus YNL322C, strain KRE1 (second series), active compounds read low 1.04 | S. cerevisiae deletion strains, locus YNL322C, strain KRE1, active compounds read low 0.999 | S. cerevisiae deletion strains, locus YNR049C, strain mso1, active compounds read low 1.01 | S. cerevisiae deletion strains, locus YNR052C, strain pop2, active compounds read low 1.01 | S. cerevisiae deletion strains, locus YOL006C, strain TOP1, active compounds read low 1.1 | S. cerevisiae deletion strains, locus YOL012C, strain htz1 1.24 | S. cerevisiae deletion strains, locus YOL147C, strain pex11, active compounds read low 1.03 | S. cerevisiae deletion strains, locus YOR001W, strain rrp6, active compounds read low 1.02 | S. cerevisiae deletion strains, locus YOR061W, strain CKA2, active compounds read low 1.01 | S. cerevisiae deletion strains, locus YOR069W, strain VPS5, active compounds read low 1 | S. cerevisiae deletion strains, locus YOR070C, strain gyp1, active compounds read low 1 | S. cerevisiae deletion strains, locus YOR080W, strain dia2, active compounds read low 1.02 | S. cerevisiae deletion strains, locus YOR083W, strain WHI5, active compounds read low 0.984 | S. cerevisiae deletion strains, locus YOR106W, strain vam3, active compounds read low 1.02 | S. cerevisiae deletion strains, locus YOR136W, strain idh2, active compounds read low 0.998 | S. cerevisiae deletion strains, locus YOR144C, strain elg1, active compounds read low 1.01 | S. cerevisiae deletion strains, locus YOR184W, strain ser1, active compounds read low 1 | S. cerevisiae deletion strains, locus YOR231W, strain MKK1, active compounds read low 0.956 | S. cerevisiae deletion strains, locus YOR265W, strain rbl2, active compounds read low 1.02 | S. cerevisiae deletion strains, locus YOR270C, strain vph1, active compounds read low 1.07 | S. cerevisiae deletion strains, locus YOR290C, strain snf2, active compounds read low 1.02 | S. cerevisiae deletion strains, locus YOR316C, strain cot1, active compounds read low 1.01 | S. cerevisiae deletion strains, locus YPL051W, strain arl3, active compounds read low 1.02 | S. cerevisiae deletion strains, locus YPL055C, strain LGE1, active compounds read low 0.986 | S. cerevisiae deletion strains, locus YPL078C, strain atp4, active compounds read low 1.03 | S. cerevisiae deletion strains, locus YPL106C, strain sse1, active compounds read low 1.01 | S. cerevisiae deletion strains, locus YPL240C, strain hsp82, active compounds read low 1.01 | S. cerevisiae deletion strains, locus YPL241C, strain CIN2, active compounds read low 1 | S. cerevisiae deletion strains, locus YPL256C, strain CLN2, active compounds read low 0.955 | S. cerevisiae deletion strains, locus YPR119W, strain clb2, active compounds read low 1 | S. cerevisiae deletion strains, locus YPR141C, strain kar3, active compounds read low 0.995 | S. cerevisiae deletion strains, locus YPR163C, strain tif3, active compounds read low 1.02 | S. cerevisiae deletion strains, locus YPR167C, strain met16, active compounds read low 0.999 | S. cerevisiae deletion strains, strain wtn01, active compounds read low 1.04 | S. cerevisiae strains, strain wild type, active compounds read low 1
